Compounds without any hit were thinned out: in the full panel of roughly 79,000, 15% have a hit. No stated cut-off is given here; in the data, active means growth inhibition above about 70%; inactive means the rest.
Experiments:
[1] = NCI Yeast Anticancer Drug Screen. Data for the rad50 strain (AID 155);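 further: 0% = growth of vehicle-only cultures of the same strain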; settings: S. cerevisiae rad50 strain growth inhibition; at 50.0 µM; hits give high values
Summary of the method: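 Inhibition values express reduced yeast growth in compound-treated cultures relative to vehicle-treated controls.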

[2] = NCI Yeast Anticancer Drug Screen. Data for the mec2-1 strain (AID 157); settings: S. cerevisiae mec2-1 strain, at 50.0 µM, hits give high values
Summary of the method: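 Strain: mec2-1 (DNA repair/cell cycle alteration). Compound exposure, then growth measured; inhibition expressed relative to vehicle.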

[3] = NCI Yeast Anticancer Drug Screen. Data for the sgs1 mgt1 strain (AID 161);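 further: 0% = growth of cultures given vehicle only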; settings: S. cerevisiae sgs1 mgt1 strain, at 50.0 µM, hits give high values
Summary of the method: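 Test agents were incubated with a DNA-repair-mutant yeast strain. Growth was then read and compared against vehicle-treated controls.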

[4] = NCI Yeast Anticancer Drug Screen. Data for the cln2 rad14 strain (AID 165);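 further: 0% = growth equal to vehicle treated cultures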; settings: S. cerevisiae cln2 rad14 strain, at 50.0 µM, hits give high values
Summary of the method: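 Compounds are applied to the cln2 rad14 yeast strain, and growth is then compared with that of vehicle-treated cultures to give inhibition.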

[5] = NCI Yeast Anticancer Drug Screen. Data for the bub3 strain (AID 167); settings: S. cerevisiae bub3 mutant strain, at 50.0 µM, hits give high values
Summary of the method: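 Steps: expose the mutant yeast strain to compound; grow alongside vehicle-treated cultures; measure growth; express inhibition against the vehicle cultures.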

[6] = NCI Yeast Anticancer Drug Screen. Data for the mlh1 rad18 strain (AID 175); settings: S. cerevisiae mlh1 rad18 strain growth inhibition; at 50.0 µM; hits give high values
Summary of the method: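 Read-out is yeast growth inhibition, calculated against vehicle-only controls. The compound was applied to a strain engineered with DNA damage repair alterations.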

Measured: growth inhibition

CCSc1[nH]c2nc[nH]c(=O)c2c1C#N
inactive: [1] -8.1% | [2] 21.2% | [3] -32.5% | [4] -17.8% | [5] 0.45% | [6] -8.4%

CCOC(=O)NN(C(=O)OCC)C(=C(C1=CCCCC1)N1CCOCC1)N(NC(=O)OCC)C(=O)OCC
inactive: [1] -14.4% | [2] 4.25% | [3] 3.3% | [4] 1.9% | [5] -4.8% | [6] -6.5%

O=C1N=C(C=c2ccc(=Cc3[nH]c(=O)[nH]c3O)cc2)C(=O)N1
inactive: [1] -5.95% | [2] -11.4% | [3] -14.9% | [4] 13.9% | [5] 8.35% | [6] 5.7%

Cc1ccc(NC2=CC(=O)c3ccccc3C2=O)cc1
inactive: [1] 22.4% | [2] 6.45% | [3] 17.8% | [4] -26.9% | [5] 13.8% | [6] 9.45%

Cc1cc(=O)oc2ccccc12
inactive: [1] 8.8% | [2] 0.6% | [3] 10.9% | [4] -3.1% | [5] 4.6% | [6] 1.55%

NC(=O)C(=O)N/N=C1\C(=O)N(c2ccc(Cl)cc2Cl)C(=O)C1C(=O)Nc1ccc(Cl)cc1Cl (centres undefined)
inactive: [1] -0.65% | [2] -0.55% | [3] -15.5% | [4] 22.4% | [5] -14.2% | [6] -16.3%

CC(C)(C)NCCCCCO
inactive: [1] -11.8% | [2] 17.6% | [3] 16.1% | [4] -8.35% | [5] -5.7% | [6] -16.1%

CCOc1ccc(NCC(=O)N2CC(=O)Nc3ccccc32)cc1
inactive: [1] -19.6% | [2] -21.9% | [3] -40.4% | [4] -5.15% | [5] -42.2% | [6] -35.2%

OC1CN(c2ccccc2)CC(O)CN(c2ccccc2)C1 (centres undefined)
inactive: [1] -8.1% | [2] 2.35% | [3] 7.3% | [4] -11.8% | [5] -16.1% | [6] 6.2%

C/C=C1\OC(n2cnc3c(N)ncnc32)C(O)C1O (centres undefined)
inactive: [1] -0.3% | [2] -11.8% | [3] -14.9% | [4] 2.5% | [5] -16.2% | [6] -1.8%

C1CCC(C2CCCC[N-]2)[N-]C1.C1CCC(C2CCCC[N-]2)[N-]C1.[Cl][Ru][Cl] (centres undefined)
inactive: [1] 47% | [2] 8.55% | [3] 29.1% | [4] 6.8% | [5] -0.75% | [6] 18.9%

C1=C(N2CCOCC2)/C(=C2\SC(=Nc3ccccc3)C(=Nc3ccccc3)N2c2ccccc2)CC1
inactive: [1] -5.8% | [2] -5.4% | [3] -7.65% | [4] 14.3% | [5] -5.35% | [6] -28.6%

O=C1C2C3CCC(C3)C2C(=O)N1CCO (centres undefined)
inactive: [1] 3.35% | [2] 6% | [3] 7.15% | [4] 4.85% | [5] 17.9% | [6] -2.45%

CN(N=O)C(=O)NCCc1ccccc1
inactive: [1] 13.6% | [2] -11.9% | [3] 11.6% | [4] -36.6% | [5] -5.2% | [6] 16.2%

O=[N+]([O-])c1ccc2[nH]c(-c3ccccc3)cc2c1
inactive: [1] 5.2% | [2] 10.8% | [3] -3.6% | [4] 7.3% | [5] -2.2% | [6] 18.9%

CC(C)=C1OC(=O)C1(C)C
inactive: [1] -5.75% | [2] 15.7% | [3] 1.5% | [4] 17.4% | [5] 5.5% | [6] -12.6%

N#CC1(Nc2ccc(Cl)cc2)CCCC1
inactive: [1] 5.6% | [2] 2.4% | [3] -6.5% | [4] -15.6% | [5] 13.8% | [6] 3.1%

NC(=O)CC(N)C(N)=O (centres undefined)
inactive: [1] -8.25% | [2] -33.1% | [3] -47.8% | [4] 13.2% | [5] -18.3% | [6] -3.25%

CC(=O)N(c1ccccn1)c1ccccn1
inactive: [1] -15.3% | [2] -10.2% | [3] -19.9% | [4] -54.5% | [5] 0.5% | [6] -31.2%

COc1cc(NS(C)(=O)=O)ccc1Nc1c2ccccc2nc2c1[nH]c1ccc(NC3OC(CO)C(O)C(O)C3O)cc12 (centres undefined)
inactive: [1] 53.8% | [2] -4.9% | [3] 3.35% | [4] 0.2% | [5] -26.3% | [6] -27.6%

COc1ccc2[nH]c3c4c(cc(-c5ccccc5)c3c2c1)C(=O)N(c1ccccc1)C4=O
inactive: [1] -11.1% | [2] -6% | [3] -16.6% | [4] 11.2% | [5] -4.3% | [6] -6.8%

CC(C(O)C(F)(F)F)[N+](C)(C)C (centres undefined)
inactive: [1] 34.8% | [2] 5.85% | [3] 1.8% | [4] -13.8% | [5] 10.1% | [6] 28%

CCCn1c(C)nc2cc(C(F)(F)F)cc(N)c21
inactive: [1] 14.3% | [2] 11.4% | [3] 1.55% | [4] -35.4% | [5] 17.9% | [6] 5.5%

Cc1cc2c(c(S(=O)(=O)c3ccc(Cl)cc3[N+](=O)[O-])c1)NCCC2
inactive: [1] 6.4% | [2] 11% | [3] 8.25% | [4] 15.3% | [5] 15.7% | [6] -0.7%

Cn1c[n+](-c2ccccc2)c([S-])n1
inactive: [1] -0.05% | [2] 5.05% | [3] 5.15% | [4] -22.5% | [5] -24.9% | [6] -7.4%

Cc1ccc(NC(=O)OCC2CC3C=CC2C3)cc1NC(=O)OCC1CC2C=CC1C2 (centres undefined)
inactive: [1] -21.2% | [2] -14.3% | [3] -14.8% | [4] -6.8% | [5] -3.25% | [6] 3.7%

N#CSCc1cc(Cl)c(CSC#N)c(Cl)c1Cl
inactive: [1] -6.95% | [2] 22.2% | [3] -3% | [4] 16.6% | [5] 13.2% | [6] 31.4%

CCCCNC[C@@H](O)[C@H](O)COS(C)(=O)=O
inactive: [1] 0.4% | [2] -11.7% | [3] -8.65% | [4] -24.1% | [5] -13.7% | [6] -7.05%

CCOC(=O)Nc1ccc(C2SCCN2C(=O)Nc2ccc(Cl)cc2)cc1 (centres undefined)
inactive: [1] -9.5% | [2] -14.3% | [3] -9.45% | [4] -5.65% | [5] -7.7% | [6] -11.3%

O=c1[nH]c(=S)[nH]c2c1CCC2
inactive: [1] 6% | [2] 25.4% | [3] 44.2% | [4] 21.4% | [5] 35.2% | [6] 24.1%

O=C1NC(=O)C2CCC12 (centres undefined)
inactive: [1] 1.95% | [2] -4.2% | [3] 1.45% | [4] -20.7% | [5] 8.95% | [6] 18.2%

Cc1ccc(-n2cnc3c(Cl)ncnc32)cc1
inactive: [1] -18.1% | [2] -0.05% | [3] -12.1% | [4] -15.2% | [5] -16.8% | [6] 3.3%

O=C1CCCN(Cc2ccccc2)C1
inactive: [1] -4.2% | [2] -25.2% | [3] 0.35% | [4] 1.2% | [5] -0.4% | [6] 9.45%

CC(C)(C)C(=O)/C=C(\OB(F)F)C(C)(C)C
inactive: [1] 2.25% | [2] -5.2% | [3] -9.15% | [4] 26.9% | [5] -15.8% | [6] 5.25%

O=C1COc2ccccc2OCCOCCOc2ccccc2OC1
inactive: [1] 11.2% | [2] -2.9% | [3] -2.7% | [4] -12.2% | [5] 2.3% | [6] -14.9%

NC(=O)NC(CCl)NC(N)=O
inactive: [1] 6.6% | [2] -5.8% | [3] -2.05% | [4] 13.1% | [5] -3.55% | [6] -12.3%

CC(C)C(O)C(C)(C)C(O)C#N (centres undefined)
inactive: [1] 18.1% | [2] -1.2% | [3] -0.1% | [4] -2.45% | [5] 0.4% | [6] 7.7%

COc1cc2c(cc1OC)C(c1ccccc1[N+](=O)[O-])=NCC2
inactive: [1] 0.2% | [2] -0.8% | [3] 29.7% | [4] 11.7% | [5] 22.5% | [6] 15.2%

CC(=O)Nc1ncc(CCC2OCCO2)c(=O)[nH]1
inactive: [1] -0.55% | [2] -25.1% | [3] 19.6% | [4] -0.25% | [5] 7.65% | [6] 6.85%

Source: PubChem BioAssay (NCI)
